In PubChem BioAssay:
For some assays here: Results with a measured potency or affinity are listed apart. Calls of active or inactive are those of the source. Unless noted, how the calls were made is not given here.

Legend:
[1] = antimalarial activity against Dd2 strain (AID 2302;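 active means growth inhibition above 50% at the single 2 µM test dose, taken to imply half-maximal potency below 2 µM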;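 further: 0% = DMSO untreated growth and 100% = chloroquine plus artemisinin killed control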); conditions: P. falciparum Dd2 in RBCs, LDH growth readout, 72 h; at 2 µM; hits give high values
[2] = human hepatoma cell viability loss – ATP luminescence, cytotoxicity control for P. falciparum antimalarial project, primary screen (AID 2303;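 active means inhibition above 50%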;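 further: 0% = DMSO wells and 100% = digitonin-killed cells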); conditions: HepG2 viability, 24-48 h, at 10 µM, hits give high values
[3] = target: L-lactate dehydrogenase (Plasmodium falciparum (isolate CDC / Honduras)) (UniProt Q27743); experiment: PfLDH activity inhibition – cell lysate, 3D7 strain, counter-screen for P. falciparum growth inhibition project (AID 2304);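 further: 0% = vehicle and 100% = reference inhibitor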; conditions: P. falciparum 3D7 crude extract, LDH APAD/NBT absorbance; at 2 µM; hits give high values
Sequence of L-lactate dehydrogenase (Plasmodium falciparum (isolate CDC / Honduras)) (Q27743 whole entry, looked up): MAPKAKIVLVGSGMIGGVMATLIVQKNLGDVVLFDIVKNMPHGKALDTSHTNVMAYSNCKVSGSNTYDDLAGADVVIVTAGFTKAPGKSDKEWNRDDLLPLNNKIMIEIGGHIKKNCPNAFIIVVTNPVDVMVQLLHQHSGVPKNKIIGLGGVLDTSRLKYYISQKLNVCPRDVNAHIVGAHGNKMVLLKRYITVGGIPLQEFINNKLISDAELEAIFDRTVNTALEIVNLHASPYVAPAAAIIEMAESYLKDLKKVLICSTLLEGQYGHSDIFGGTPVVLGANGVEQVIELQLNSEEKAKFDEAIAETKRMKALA

[4] = inhibition of 3D7 malaria parasite growth – strain 3D7 (AID 2306);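 further: 0% = DMSO wells and 100% = chloroquine plus artemisinin control wells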; conditions: P. falciparum 3D7 erythrocytic growth, LDH absorbance, 72 h; at 2 µM; hits give high values
[5] = target: Calcium-dependent protein kinase 1 (Plasmodium falciparum (isolate 3D7)) (UniProt P62344); experiment: PfCDPK1 kinase inhibitors, biochemical, TCAMS library (AID 1159585; cut-off not given, nearly all actives have IC50 up to about 0.98 µM;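 further: inhibitors leave more ATP so luminescence rises with inhibition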); conditions: recombinant PfCDPK1, Kinase-Glo ATP depletion luminescence
Sequence of Calcium-dependent protein kinase 1 (Plasmodium falciparum (isolate 3D7)) (P62344 whole entry, looked up): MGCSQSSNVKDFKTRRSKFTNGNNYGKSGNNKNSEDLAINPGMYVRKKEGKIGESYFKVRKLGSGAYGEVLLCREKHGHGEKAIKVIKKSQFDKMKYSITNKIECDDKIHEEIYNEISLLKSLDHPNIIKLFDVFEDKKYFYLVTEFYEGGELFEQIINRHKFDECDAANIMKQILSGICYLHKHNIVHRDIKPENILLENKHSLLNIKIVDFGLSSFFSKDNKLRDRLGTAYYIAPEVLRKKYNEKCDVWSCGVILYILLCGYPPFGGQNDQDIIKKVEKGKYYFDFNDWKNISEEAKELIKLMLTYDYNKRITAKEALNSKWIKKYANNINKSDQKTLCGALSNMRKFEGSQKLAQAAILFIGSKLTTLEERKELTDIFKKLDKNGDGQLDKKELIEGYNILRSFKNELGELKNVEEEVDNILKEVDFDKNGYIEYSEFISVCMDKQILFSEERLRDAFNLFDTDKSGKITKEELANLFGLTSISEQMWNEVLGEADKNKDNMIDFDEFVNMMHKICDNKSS

[6] = target: Plasmodium falciparum protein kinase 6 (PK6, PF3D7_1337100) (UniProt Q8IDW1); experiment: PfPK6 kinase inhibitors, biochemical, TCAMS library (AID 1159586); conditions: recombinant PfPK6, Kinase-Glo ATP depletion luminescence
Sequence of Plasmodium falciparum protein kinase 6 (PK6, PF3D7_1337100) (Q8IDW1 1-305): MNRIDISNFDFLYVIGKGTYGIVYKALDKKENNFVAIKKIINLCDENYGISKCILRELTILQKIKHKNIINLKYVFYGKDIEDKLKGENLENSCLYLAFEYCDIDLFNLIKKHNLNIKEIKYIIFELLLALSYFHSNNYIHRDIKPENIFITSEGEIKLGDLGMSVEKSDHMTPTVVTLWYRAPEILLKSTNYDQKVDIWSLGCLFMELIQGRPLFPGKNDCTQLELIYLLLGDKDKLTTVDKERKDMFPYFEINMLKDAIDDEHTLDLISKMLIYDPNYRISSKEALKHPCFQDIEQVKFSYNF

[7] = target: Protein kinase 7 (PK7), Plasmodium falciparum 3D7 (PF3D7_0213400) (UniProt Q7YTF7); experiment: inhibition of Plasmodium PK7 catalytic activity – biochemical, TCAMS antimalarial set, Kinase-Glo luminescence (AID 1159587); conditions: recombinant PfPK7, Kinase-Glo ATP depletion luminescence
Sequence of Protein kinase 7 (PK7), Plasmodium falciparum 3D7 (PF3D7_0213400) (Q7YTF7 1-343): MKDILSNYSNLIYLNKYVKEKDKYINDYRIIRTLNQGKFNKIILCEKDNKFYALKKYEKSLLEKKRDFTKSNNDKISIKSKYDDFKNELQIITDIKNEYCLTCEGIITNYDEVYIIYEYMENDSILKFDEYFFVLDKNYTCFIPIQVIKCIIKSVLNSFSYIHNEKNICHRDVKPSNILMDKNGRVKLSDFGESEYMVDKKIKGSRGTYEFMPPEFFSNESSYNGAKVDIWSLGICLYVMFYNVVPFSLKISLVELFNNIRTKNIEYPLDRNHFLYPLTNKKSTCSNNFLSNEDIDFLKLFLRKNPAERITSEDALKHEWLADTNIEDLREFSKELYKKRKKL

[8] = target: Calcium-dependent protein kinase 4 (Plasmodium falciparum (isolate 3D7)) (UniProt Q8IBS5); experiment: PfCDPK4 kinase inhibitors, biochemical, TCAMS library (AID 1159588; cut-off not given, nearly all actives have IC50 up to about 0.91 µM); conditions: recombinant PfCDPK4, Kinase-Glo ATP depletion luminescence
Sequence of Calcium-dependent protein kinase 4 (Plasmodium falciparum (isolate 3D7)) (Q8IBS5 whole entry, looked up): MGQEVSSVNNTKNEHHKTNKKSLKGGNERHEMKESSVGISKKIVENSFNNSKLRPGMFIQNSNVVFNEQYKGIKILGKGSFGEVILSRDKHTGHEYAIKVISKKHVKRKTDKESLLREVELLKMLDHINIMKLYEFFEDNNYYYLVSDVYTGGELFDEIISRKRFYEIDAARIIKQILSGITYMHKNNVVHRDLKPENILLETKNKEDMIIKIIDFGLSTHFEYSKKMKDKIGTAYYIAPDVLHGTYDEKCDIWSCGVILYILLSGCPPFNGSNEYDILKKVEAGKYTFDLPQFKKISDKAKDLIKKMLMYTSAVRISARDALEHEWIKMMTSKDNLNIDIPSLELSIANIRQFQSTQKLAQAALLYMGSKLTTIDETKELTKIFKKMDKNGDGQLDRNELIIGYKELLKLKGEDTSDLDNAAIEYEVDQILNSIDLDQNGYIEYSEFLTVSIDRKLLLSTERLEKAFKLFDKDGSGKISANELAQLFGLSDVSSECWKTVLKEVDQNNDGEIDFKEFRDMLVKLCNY

Cc1cc2nc(-c3ccc(C(=O)NCCCc4ccccc4)cc3)[nH]c2cc1C
inactive: growth inhibition [1] 5% | inhibition [2] 7% | inhibition [3] -2% | outcome [5] | outcome [6] | outcome [7] | outcome [8]
active: growth inhibition [4] 91%

CC(C)C[C@H](NC(=O)c1cc(-c2ccc(C(C)(C)C)cc2)no1)C(=O)O (tested in a mixture with another compound)
inactive: growth inhibition [1] 6% | inhibition [2] 3% | inhibition [3] -3% | outcome [5] | outcome [6] | outcome [7] | outcome [8]
active: growth inhibition [4] 95%

O=C(NC1CCC(N2CCN(c3cccc4[nH]ccc34)CC2)CC1)c1cc2cccnc2[nH]1 (stereo not given)
inactive: inhibition [2] 9% | inhibition [3] -2% | outcome [5] | outcome [6] | outcome [7] | outcome [8]
active: growth inhibition [1] 85% | growth inhibition [4] 99%

COc1ccc2nc(C)cc(NN=Cc3ccc(Cl)cc3)c2c1
active: growth inhibition [1] 100% | growth inhibition [4] 100%
inactive: inhibition [2] 2% | inhibition [3] 3% | outcome [5] | outcome [6] | outcome [7] | outcome [8]

O=C(NCCN1CCCc2ccccc21)C1CCN(c2nc(-c3ccc(Cl)cc3)no2)CC1
inactive: inhibition [2] 11% | inhibition [3] -1% | outcome [5] | outcome [6] | outcome [7] | outcome [8]
active: growth inhibition [1] 62% | growth inhibition [4] 86%

Cc1cc2nc(-c3ccc(C(=O)NCc4ccc(Cl)c(Cl)c4)cc3)[nH]c2cc1C
inactive: inhibition [2] 6% | inhibition [3] 1% | outcome [5] | outcome [6] | outcome [7] | outcome [8]
active: growth inhibition [1] 83% | growth inhibition [4] 96%

COc1ccc2ncc(F)c(CCN3C[C@H](CNCc4ccc5c(c4)OCCO5)[C@H](O)C3)c2n1
inactive: growth inhibition [1] 35% | inhibition [2] 18% | inhibition [3] 7% | outcome [5] | outcome [6] | outcome [7] | outcome [8]
active: growth inhibition [4] 94%

O=C(NCC1CCN(Cc2cccc(C(F)(F)F)c2)C1)c1cc(-c2cccc(C(F)(F)F)c2)cs1 (stereo not given)
inactive: inhibition [2] 35% | inhibition [3] -2% | outcome [5] | outcome [6] | outcome [7] | outcome [8]
active: growth inhibition [1] 74% | growth inhibition [4] 100%

O=C(Nc1ccc(Cl)c(Cl)c1)N1CCC(CNCc2cccc([N+](=O)[O-])c2)CC1
active: growth inhibition [4] 98%
inactive: growth inhibition [1] 6% | inhibition [2] 13% | inhibition [3] 2% | outcome [5] | outcome [6] | outcome [7] | outcome [8]

CC(=O)c1sc2ccccc2c1O
active: growth inhibition [4] 91%
inactive: growth inhibition [1] -2% | inhibition [2] 14% | inhibition [3] 6% | outcome [5] | outcome [6] | outcome [7] | outcome [8]

Cn1cncc1CCN(Cc1ccc(-c2ccc(C(F)(F)F)cc2)cc1)C(=O)Cn1c(CCc2cccc(F)c2F)cc(=O)c2cccnc21
active: growth inhibition [1] 97% | growth inhibition [4] 100%
inactive: inhibition [2] 44% | inhibition [3] -2% | outcome [5] | outcome [6] | outcome [7] | outcome [8]

O=C(Nc1cccnc1)c1cc(-c2cc(Cl)ccc2O)n[nH]1
active: growth inhibition [1] 85% | growth inhibition [4] 98%
inactive: inhibition [2] 7% | inhibition [3] 6% | outcome [5] | outcome [6] | outcome [7] | outcome [8]

Cc1ccc(O)cc1Nc1ccnc2ccc(-c3cccc(CNCCN(C)C)c3)cc12
active: growth inhibition [4] 100%
inactive: growth inhibition [1] 46% | inhibition [2] -7% | inhibition [3] -3% | outcome [5] | outcome [6] | outcome [7] | outcome [8]

CC(C)(C)c1ccc(CN2CCC(CNC(=O)c3cc(-c4ccccc4)nc4ccccc34)CC2)cc1
inactive: growth inhibition [1] 36% | inhibition [2] 33% | inhibition [3] -1% | outcome [5] | outcome [6] | outcome [7] | outcome [8]
active: growth inhibition [4] 89%

CN1CCCC(CN2CCN(Cc3ccc(-c4ccc(-c5nc6ccccc6[nH]5)cc4)cc3)CC2)C1 (stereo not given)
inactive: inhibition [3] 0% | outcome [5] | outcome [6] | outcome [7] | outcome [8]
active: growth inhibition [1] 100% | inhibition [2] 69% | growth inhibition [4] 101%

COc1ccc(OC)c(Cc2cnc3nc(N)nc(N)c3c2C)c1
active: growth inhibition [1] 97% | inhibition [2] 68% | growth inhibition [4] 92%
inactive: inhibition [3] 5% | outcome [5] | outcome [6] | outcome [7] | outcome [8]

Cc1cccc2[nH]c(-c3cccc(-c4ccc(CNCc5cnn(-c6ccccc6)n5)cc4)c3)nc12
inactive: inhibition [2] 20% | inhibition [3] -4% | outcome [5] | outcome [6] | outcome [7] | outcome [8]
active: growth inhibition [1] 66% | growth inhibition [4] 102%

Cc1ccc([C@@H]2CC(=O)CC(c3ccccn3)[C@H]2[N+](=O)[O-])cc1 (stereo not given in full)
active: growth inhibition [4] 97%
inactive: growth inhibition [1] 2% | inhibition [2] 5% | inhibition [3] -1% | outcome [5] | outcome [6] | outcome [7] | outcome [8]

CC1CCCCC1N(C)C1CCN(CCCNC(=O)C=Cc2cccc(C(F)(F)F)c2)CC1 (stereo not given)
inactive: growth inhibition [1] 17% | inhibition [2] 47% | inhibition [3] -2% | outcome [5] | outcome [6] | outcome [7] | outcome [8]
active: growth inhibition [4] 100%

Cc1cc(Nc2c(C(N)=O)cnc3cc(-c4ccoc4)ccc23)ccc1N1CCN(C)CC1
active: growth inhibition [1] 100% | growth inhibition [4] 101%
inactive: inhibition [2] 7% | inhibition [3] 1% | outcome [5] | outcome [6] | outcome [7] | outcome [8]

CCOC(=O)c1cnc2c(OC)cc(OC)c(Cl)c2c1Nc1ccccc1
active: growth inhibition [1] 100% | growth inhibition [4] 99%
inactive: inhibition [2] 13% | inhibition [3] -3% | outcome [5] | outcome [6] | outcome [7] | outcome [8]

COc1ccc(CN2CCC(CNCC(c3ccccc3)c3ccccc3)CC2)cc1
inactive: inhibition [3] -4% | outcome [5] | outcome [6] | outcome [7] | outcome [8]
active: growth inhibition [1] 95% | inhibition [2] 84% | growth inhibition [4] 102%

CCC(C)c1ccc(O)c(NC(=O)c2cncc(Br)c2)c1 (stereo not given)
inactive: growth inhibition [1] 16% | inhibition [2] -13% | inhibition [3] -4% | outcome [5] | outcome [6] | outcome [7] | outcome [8]
active: growth inhibition [4] 100%

CS(=O)(=O)NCCCNCc1cccc(-c2cccc(-c3nc4ccc(C(F)(F)F)cc4[nH]3)c2)c1
active: growth inhibition [1] 100% | growth inhibition [4] 99%
inactive: inhibition [2] 17% | inhibition [3] 5% | outcome [5] | outcome [6] | outcome [7] | outcome [8]

COc1cc(CNC[C@@H](O)[C@H](Cc2ccccc2)NC(=O)c2cc(OC(C)C)cc(N3CCCCS3(=O)=O)c2)cc(OC)c1
inactive: inhibition [2] 7% | inhibition [3] 4% | outcome [5] | outcome [6] | outcome [7] | outcome [8]
active: growth inhibition [1] 94% | growth inhibition [4] 100%

CC(C)OC(=O)c1ccccc1S(N)(=O)=O
inactive: growth inhibition [1] -2% | inhibition [2] -6% | inhibition [3] 1% | outcome [5] | outcome [6] | outcome [7] | outcome [8]
active: growth inhibition [4] 97%

O=C(Cc1ccc(F)cc1)NC1CCN(c2ccnc3cc(Cl)ccc23)C1 (stereo not given)
inactive: inhibition [2] -1% | inhibition [3] 1% | outcome [5] | outcome [6] | outcome [7] | outcome [8]
active: growth inhibition [1] 85% | growth inhibition [4] 99%

CC(C)(C)NC(=O)c1ccc(Oc2ccc(OC(F)(F)F)cc2)c(NC(=O)C(C)(C)C)c1
inactive: growth inhibition [1] 2% | inhibition [2] -11% | inhibition [3] 3% | outcome [5] | outcome [6] | outcome [7] | outcome [8]
active: growth inhibition [4] 89%

c1ccc(CN2CCN(CCNc3c4ccccc4nc4ccccc34)CC2)cc1
inactive: inhibition [2] 44% | inhibition [3] 9% | outcome [5] | outcome [6] | outcome [7] | outcome [8]
active: growth inhibition [1] 97% | growth inhibition [4] 100%

CC(C)CCN1C(=O)C(NC(=O)Oc2ccccc2)C(=O)N(CC23CC4CC(CC(C4)C2)C3)c2ccccc21 (stereo not given)
active: growth inhibition [4] 95%
inactive: growth inhibition [1] 4% | inhibition [2] 3% | inhibition [3] 0% | outcome [5] | outcome [6] | outcome [7] | outcome [8]

CCCCN1C(=O)C(c2ccccc2)(c2ccccc2)N=C1N
active: growth inhibition [4] 87%
inactive: growth inhibition [1] 34% | inhibition [2] 19% | inhibition [3] 7% | outcome [5] | outcome [6] | outcome [7] | outcome [8]

Cn1nc2ccc3ccccc3c2nc1=N
inactive: inhibition [3] -4% | outcome [5] | outcome [6] | outcome [7] | outcome [8]
active: growth inhibition [1] 85% | inhibition [2] 100% | growth inhibition [4] 91%

Cc1ccc(NC(=O)NC2CCN(c3ccnc4ccccc34)C2)cc1 (stereo not given)
inactive: growth inhibition [1] 48% | inhibition [2] 7% | inhibition [3] 0% | outcome [5] | outcome [6] | outcome [7] | outcome [8]
active: growth inhibition [4] 99%

Cc1nc2nc(N)nc(N)c2c(C)c1Cc1cccc(F)c1
active: inhibition [2] 65% | growth inhibition [4] 96%
inactive: growth inhibition [1] 1% | inhibition [3] -5% | outcome [5] | outcome [6] | outcome [7] | outcome [8]

Nc1nc(N)c2c(CCc3ccc4ccccc4c3)cccc2n1
active: inhibition [2] 56% | growth inhibition [4] 102%
inactive: growth inhibition [1] 6% | inhibition [3] -2% | outcome [5] | outcome [6] | outcome [7] | outcome [8]

COc1ccc2nc(C)cc(NN=Cc3cccc(F)c3)c2c1
active: growth inhibition [1] 100% | growth inhibition [4] 100%
inactive: inhibition [2] 2% | inhibition [3] 1% | outcome [5] | outcome [6] | outcome [7] | outcome [8]

COc1ccc(CNCCc2cccs2)cc1-c1ccc(OC)c(S(=O)(=O)NCCN2CCCC2)c1
active: growth inhibition [4] 96%
inactive: growth inhibition [1] 19% | inhibition [2] 16% | inhibition [3] 1% | outcome [5] | outcome [6] | outcome [7] | outcome [8]

O=C(Nc1cccc(C(F)(F)F)c1)c1cccc(S(=O)(=O)NC2CCCN(CC3CCCCC3)C2)c1 (stereo not given)
active: growth inhibition [4] 97%
inactive: growth inhibition [1] 15% | inhibition [2] 18% | inhibition [3] 1% | outcome [5] | outcome [6] | outcome [7] | outcome [8]

CSc1ccc(C=CC(=O)NC(=O)c2ccccc2O)cc1
active: growth inhibition [1] 96% | growth inhibition [4] 97%
inactive: inhibition [2] 2% | inhibition [3] 4% | outcome [5] | outcome [6] | outcome [7] | outcome [8]

O=C(Nc1ccc(OC2CCN(Cc3ccsc3)CC2)c(Cl)c1)c1ccco1
active: growth inhibition [1] 85% | growth inhibition [4] 87%
inactive: inhibition [2] 7% | inhibition [3] -4% | outcome [5] | outcome [6] | outcome [7] | outcome [8]
